In PubChem BioAssay (Tox21):
Values joined by “and” are separate entries in the source; they are usually repeats but may differ in a detail not shown here. Identical values can stand only once. Inconclusive results are not listed. Where a call stands in place of a potency, no number is given. A structure can be active in one record and inactive in another. Active and inactive are the calls of the source. Unless noted, calls come from the whole dose curve; as a rule, active = well fitted curve in the direction sought with a large enough effect in the repeat runs; inconclusive = weak or mixed curves; inactive = no such curve, though single readings can be large; an effect the other way counts as inactive or inconclusive.

Key:
[1] = qHTS assay for small molecule disruptors of the mitochondrial membrane potential - cell viability (AID 720634; calls by dose curve;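 note: human HepG2 liver cancer cells; series mostly up to about 83 µM; nearly all actives have a fitted effect of over 20% in size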)
In short: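 In this qHTS format, HepG2 cells plated overnight were pinned with compound, incubated 1 hr, and assayed for ATP luminescence with CellTiter-Glo after m-MPI dye addition.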

[2] = qHTS assay for small molecule disruptors of the mitochondrial membrane potential (AID 720635); note: potency is the fitted concentration of half-maximal effect
In short: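 HepG2 cells exposed to compound 1 hr at 37C, then Mito-MPS dye 30 min. Ratio read of aggregate (540/590 nm) versus monomer (490/535 nm) fluorescence.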

[3] = qHTS assay to test for compound auto fluorescence at 590 nm (red) in HepG2 cells (AID 720674)
In short: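 Seeding: 2,000 HepG2 cells/well, MEM/10% FBS, overnight 37 C. Dosing: compound vs DMSO. Incubation: 1 hr, 37 C, 5% CO2. Read: fluorescence 540 ex/590 em, Rose Bengal sodium as red reference.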

[4] = qHTS assay to test for compound auto fluorescence at 535 nm (green) in HepG2 cells (AID 720675)
[5] = qHTS assay to test for compound auto fluorescence at 460 nm (blue) in HEK293 cells (AID 720678)
In short: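 Cells were seeded and left to adhere for 4-5 hr at 37C. Compounds were then pin-transferred. After an overnight incubation at 37C under 5% CO2, intrinsic fluorescence at 405/460 nm was measured and referenced to triamterene.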

[6] = qHTS assay to test for compound auto fluorescence at 590 nm (red) in HEK293 cells (AID 720679)
In short: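 Each well held 2,000 HEK293 cells in medium containing 10% dialyzed FBS. Following 4-5 hr attachment at 37C, 23 nL test compound or DMSO was added; plates sat overnight, and red fluorescence (540/590nm) was recorded.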

[7] = qHTS assay to test for compound auto fluorescence at 535 nm (green) in HEK293 cells (AID 720680)
[8] = qHTS assay to test for compound auto fluorescence at 460 nm (blue) in HEK293 cell free culture (AID 720681)
In short: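 Compounds were added to cell-free DMEM with 10% FBS and fluorescence read directly. The blue channel used 405 nm excitation and 460 nm emission, with triamterene as the reference fluorophore.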

[9] = qHTS assay to test for compound auto fluorescence at 535 nm (green) in HEK293 cell free culture (AID 720682)
In short: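 Fluorescein serves as the green reference fluorophore; each compound's intrinsic emission at 535 nm (excitation 485 nm) is reported as an equivalent amount of that dye, measured in serum-containing DMEM without cells.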

[10] = qHTS assay to test for compound auto fluorescence at 590 nm (red) in HEK293 cell free culture (AID 720683)
In short: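 Cell-free wells of DMEM with 10% FBS received compound, and intrinsic fluorescence was read at excitation/emission 540/590 nm. Values expressed as equivalence to Rose Bengal sodium.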

[11] = qHTS assay to test for compound auto fluorescence at 460 nm (blue) in HepG2 cell free culture (AID 720685)
In short: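 Cell-free plates of MEM plus 10% FBS received 23 nL compound or DMSO vehicle; blue-channel (405/460 nm) intensity scored against triamterene as reference fluorophore.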

[12] = qHTS assay to test for compound auto fluorescence at 535 nm (green) in HepG2 cell free culture (AID 720686)
[13] = qHTS assay to test for compound auto fluorescence at 460 nm (blue) in HepG2 cells (AID 720687)
In short: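 HepG2 cells in MEM with 10% FBS, attached overnight at 37 C, were exposed to compound or DMSO for 1 hr at 37 C, 5% CO2. Blue fluorescence was read at 405/460 nm, with triamterene as reference fluorophore.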

[14] = qHTS assay for small molecule agonists of the p53 signaling pathway - cell viability (AID 651633; calls by dose curve; note: nearly all actives have a fitted effect of over 30% in size; note: potency is the fitted concentration of half-maximal effect)
In short: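 p53RE-bla cells were treated with compound for 16 hours at 37 C. Cytotoxicity was then measured as CellTiter-Glo luminescence after 30 min at room temperature.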

[15] = qHTS assay for small molecules that induce genotoxicity in human embryonic kidney cells expressing luciferase-tagged ATAD5 - cell viability (AID 651634; calls by dose curve; note: nearly all actives have a fitted effect of over 25% in size)
In short: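 15.5 hr compound or vehicle exposure of HEK293T cells expressing luciferase-tagged ATAD5 at 37C; live-cell protease activity is read by fluorescence after 30 min of CellTiter-Fluor.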

[16] = qHTS assay to test for compound auto fluorescence at 590 nm (red) in HepG2 cell free culture (AID 720684)
In short: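 Rose Bengal sodium served as the reference for red signal. Test compounds were dispensed into serum-containing MEM (10% FBS) without cells, and plates were read at 540/590 nm.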

[17] = biological target: Glucocorticoid receptor (Homo sapiens) (UniProt P04150); experiment: qHTS assay to identify small molecule agonists of the glucocorticoid receptor (GR) signaling pathway (AID 720691; active = well fitted activation curve with a large enough effect in the signal ratio in the repeat runs, not every such curve was filed as active; the % refers to the signal ratio)
Chain of Glucocorticoid receptor (Homo sapiens) (P04150 whole entry, looked up): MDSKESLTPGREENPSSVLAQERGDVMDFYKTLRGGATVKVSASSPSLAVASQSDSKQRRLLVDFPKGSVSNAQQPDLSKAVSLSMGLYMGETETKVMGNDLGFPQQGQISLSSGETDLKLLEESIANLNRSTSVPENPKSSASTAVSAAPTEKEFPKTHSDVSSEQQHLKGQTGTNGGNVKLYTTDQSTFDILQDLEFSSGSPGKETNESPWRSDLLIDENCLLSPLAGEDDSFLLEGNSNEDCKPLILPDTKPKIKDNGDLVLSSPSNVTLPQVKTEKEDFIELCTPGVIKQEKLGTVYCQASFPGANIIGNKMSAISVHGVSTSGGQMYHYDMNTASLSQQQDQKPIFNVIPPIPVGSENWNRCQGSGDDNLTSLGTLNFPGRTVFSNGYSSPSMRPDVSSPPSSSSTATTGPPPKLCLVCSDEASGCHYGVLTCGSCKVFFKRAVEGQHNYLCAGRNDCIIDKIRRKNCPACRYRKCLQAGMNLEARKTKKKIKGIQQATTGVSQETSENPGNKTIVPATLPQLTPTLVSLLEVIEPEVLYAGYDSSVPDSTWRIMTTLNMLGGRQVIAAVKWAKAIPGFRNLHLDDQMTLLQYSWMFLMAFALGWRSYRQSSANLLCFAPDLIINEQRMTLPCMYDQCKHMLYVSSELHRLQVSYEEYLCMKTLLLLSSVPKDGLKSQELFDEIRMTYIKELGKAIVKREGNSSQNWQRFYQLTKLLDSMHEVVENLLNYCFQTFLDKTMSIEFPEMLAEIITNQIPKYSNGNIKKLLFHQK
In short: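 Measures GR pathway activation through a GRE-beta-lactamase reporter stably integrated in HeLa cells, with 18 h compound treatment at 37 C and fluorescence detection using a FRET substrate.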

[18] = biological target: Glucocorticoid receptor (Homo sapiens) (UniProt P04150); experiment: qHTS assay to identify small molecule antagonists of the glucocorticoid receptor (GR) signaling pathway (AID 720692; active = well fitted inhibition curve with a large enough effect in the signal ratio in the repeat runs, not every such curve was filed as active; the % refers to the signal ratio; note: potency is the fitted concentration of half-maximal effect)
In short: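 Tox21 10K library screened in concentration-response for blockade of dexamethasone (5 nM final)-induced GRE-bla reporter activity in HeLa cells; 18 h treatment, fluorescence read.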

| Compound | Potency [1] | Potency [2] | outcome [3] | outcome [4] | outcome [5] | outcome [6] | outcome [7] | outcome [8] | outcome [9] | outcome [10] | outcome [11] | outcome [12] | outcome [13] | Potency [14] | Potency [15] | outcome [16] | Potency [17] | Potency [18] |
| --- | --- | --- | --- | --- | --- | --- | --- | --- | --- | --- | --- | --- | --- | --- | --- | --- | --- | --- |
| CCn1cc(C(=O)O)c(=O)c2ccc(C)nc21 | inactive | inactive | inactive | inactive | inactive | inactive | inactive | inactive | inactive | inactive | inactive | inactive | inactive |  |  |  |  |  |
| CCCCCCCCOc1ccc(C(=O)c2ccccc2)c(O)c1 | inactive | inactive and 61.1 µM (active) | inactive | inactive | inactive | inactive | inactive | inactive | inactive | inactive | inactive | inactive | inactive | inactive | inactive | inactive |  |  |
| N[C@@H](Cc1c[nH]c2ccc(O)cc12)C(=O)O | inactive | 26.6 µM (active) and 941 nM (active) | inactive | inactive | inactive | inactive | inactive | inactive | inactive | inactive | inactive | inactive | inactive | inactive | inactive | inactive | inactive | inactive |
| N[C@@H](Cc1c[nH]c2ccccc12)C(=O)O | inactive | inactive | inactive | inactive | inactive | inactive | inactive | inactive | inactive | inactive | inactive | inactive | inactive | inactive | inactive | inactive | inactive | inactive |
| NC(=O)N1c2ccccc2C=Cc2ccccc21 | inactive | inactive | inactive | inactive | inactive | inactive | inactive | inactive | inactive | inactive | inactive | inactive | inactive | inactive | inactive |  |  |  |
| CCCCOC(=O)CCCCCCCCC(=O)OCCCC | inactive | inactive | inactive | inactive | inactive | inactive | inactive | inactive | inactive | inactive | inactive | inactive | inactive | inactive | inactive |  | inactive | inactive |
| CCc1cc(C(N)=S)ccn1 | inactive | inactive | inactive | inactive | inactive | inactive | inactive | inactive | inactive | inactive | inactive | inactive | inactive | inactive | inactive | inactive | inactive | inactive |
| CC(=O)CCC(C)C | inactive | inactive | inactive | inactive | inactive | inactive | inactive | inactive | inactive | inactive | inactive | inactive | inactive | inactive | inactive |  | inactive | inactive |
| CC1=C(/C=C/C(C)=C/C=C/C(C)=C/C(=O)O)C(C)(C)CCC1 | inactive | inactive and 27.3 µM (active) | inactive | inactive | inactive | inactive | inactive | inactive | inactive | inactive | inactive | inactive | inactive | inactive and 68.7 µM (active) | inactive | inactive |  | 54.9 µM (active) |
| C[C@]12CC[C@@H]3c4ccc(O)cc4CC[C@H]3[C@@H]1CCC2=O | inactive | 13.3 µM (active) and 6.87 µM (active) | inactive | inactive | inactive | inactive | inactive | inactive | inactive | inactive | inactive | inactive | inactive |  | inactive | inactive |  |  |
| CC(=O)/C=C/C1=C(C)CCCC1(C)C | inactive |  | inactive | inactive | inactive | inactive | inactive | inactive | inactive | inactive | inactive | inactive | inactive | inactive | inactive |  |  |  |
| CCCCNC(=O)NS(=O)(=O)c1ccc(N)cc1 | inactive | inactive | inactive | inactive | inactive | inactive | inactive | inactive | inactive | inactive | inactive | inactive | inactive | inactive | inactive | inactive |  |  |
| CC(=O)OC/C=C(C)/C=C/C=C(C)/C=C/C1=C(C)CCCC1(C)C | inactive | inactive | inactive | inactive | inactive | inactive | inactive | inactive | inactive | inactive | inactive | inactive | inactive | inactive | inactive |  |  |  |
| COc1cc(C=O)ccc1O | inactive | inactive | inactive | inactive | inactive | inactive | inactive | inactive | inactive | inactive | inactive | inactive | inactive | inactive | inactive |  |  |  |
| c1ccc2[nH]c(-c3cscn3)nc2c1 | inactive |  | inactive | inactive | inactive | inactive | inactive | inactive | inactive | inactive | inactive | inactive | inactive | inactive | inactive | inactive | inactive | inactive |
